# Publication PMC4336329 (PLoS ONE, 2015)
# Hit rate of the full screen: of about 310,000 compounds, about 14,000 (4.5%) showed an effect of 50% or more. Effects have a minus sign here. Many of the other results were omitted from the sample, so strong results are more common in it than they were.
# Target: human ether-à-go-go-related gene (hERG) potassium channel (human, UniProt Q12809)
# Test: primary screen, population patch clamp on CHO cells stably expressing hERG; higher = less effect of the substance
# 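Also: peak tail current of the secondary pulse compared with the same well before compound.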
# Chain of human ether-à-go-go-related gene (hERG) potassium channel (Q12809 whole entry, looked up): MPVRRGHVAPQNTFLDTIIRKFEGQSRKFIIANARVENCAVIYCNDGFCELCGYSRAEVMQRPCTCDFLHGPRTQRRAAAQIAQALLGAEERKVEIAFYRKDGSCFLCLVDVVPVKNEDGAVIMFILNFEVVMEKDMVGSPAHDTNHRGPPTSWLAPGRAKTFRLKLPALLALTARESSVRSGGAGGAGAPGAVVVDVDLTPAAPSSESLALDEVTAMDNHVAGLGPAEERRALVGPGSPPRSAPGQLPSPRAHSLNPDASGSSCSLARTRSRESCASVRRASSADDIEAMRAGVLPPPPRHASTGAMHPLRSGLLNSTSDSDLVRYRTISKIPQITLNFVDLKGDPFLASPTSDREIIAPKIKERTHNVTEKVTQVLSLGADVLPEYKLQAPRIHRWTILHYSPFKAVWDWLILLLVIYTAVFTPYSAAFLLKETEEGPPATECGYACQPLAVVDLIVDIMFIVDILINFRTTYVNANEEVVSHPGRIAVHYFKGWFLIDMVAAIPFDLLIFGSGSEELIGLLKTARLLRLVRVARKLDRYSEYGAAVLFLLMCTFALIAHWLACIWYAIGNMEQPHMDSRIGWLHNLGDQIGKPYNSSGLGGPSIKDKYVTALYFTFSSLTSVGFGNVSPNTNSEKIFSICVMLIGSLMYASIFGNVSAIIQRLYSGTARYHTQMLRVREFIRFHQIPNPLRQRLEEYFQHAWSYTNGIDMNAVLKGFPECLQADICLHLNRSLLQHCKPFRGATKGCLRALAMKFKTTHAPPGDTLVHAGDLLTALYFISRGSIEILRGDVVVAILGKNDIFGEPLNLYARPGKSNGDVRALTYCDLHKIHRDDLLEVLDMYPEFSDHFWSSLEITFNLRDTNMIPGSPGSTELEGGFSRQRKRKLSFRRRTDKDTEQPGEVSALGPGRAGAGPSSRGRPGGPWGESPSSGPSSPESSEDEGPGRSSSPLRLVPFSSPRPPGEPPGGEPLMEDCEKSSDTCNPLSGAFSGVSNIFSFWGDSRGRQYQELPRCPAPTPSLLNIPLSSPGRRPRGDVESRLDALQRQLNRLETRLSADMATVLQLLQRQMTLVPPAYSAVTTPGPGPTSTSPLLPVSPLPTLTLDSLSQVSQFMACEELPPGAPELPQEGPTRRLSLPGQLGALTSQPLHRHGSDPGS
row,Compound,"hERG current change (%, negative = inhibition) at 10uM"
1,CCOC(=O)C1CCN(C(=O)c2sc3ncnc(N4CCC(C)CC4)c3c2C)CC1,-73.2%
2,CC(C)(CN1CCC(Cc2ccccc2)CC1)NS(=O)(=O)c1ccccc1.O=C(O)C(=O)O,-60.8%
3,COC(=O)c1cc(C(=O)CC(C)C)c[nH]1,16.7%
4,Cc1ccc(CN2CCC(n3nccc3NC(=O)C3CCOC3)CC2)cc1C (stereo not drawn),-20.5%
5,CCn1c2c(c3cc(OCC(C)C)ccc31)CCCC2=O,6.13%
6,c1ccc2c(NCCc3c[nH]c4ccccc34)c3ccccc3nc2c1,-74.7%
7,CN1CCN(c2ccc(S(=O)(=O)N3CCCCC3)cc2NC(=O)/C=C/c2ccc(OC(F)F)cc2)CC1,-39.2%
8,COC(=O)c1cc(C(=O)Nc2ccc(Cl)cn2)cc([N+](=O)[O-])c1,-19%
9,O=C(O)CCSc1nnc(-c2ccccc2)n1-c1ccccc1,-3.32%
10,O=C(COc1ncnc2ccccc12)Nc1cccc([N+](=O)[O-])c1,-2.61%
11,O=C(CSc1ccccc1)Nc1cc(S(=O)(=O)N2CCOCC2)ccc1N1CCOCC1,14.5%
12,COC(=O)C1=C(C)N(CC2CC2)C(=NCc2cc(OC)c(OC)c(OC)c2)N[C@H]1c1ccccc1,-17.5%
13,O=C(NCCc1nnc2ccc(NCc3ccc(F)cc3)nn12)c1ccccc1,-29%
14,COc1cc(CNc2ncc(-c3ccc(Br)cc3)n2C)cc(OC)c1O.O=C(O)C(=O)O,-60.5%
15,COc1ccc(C2N(C(=O)CN3CCCC3)CCCN2S(=O)(=O)c2ccccc2)cc1 (stereo not drawn),-15.8%
16,Nc1nnc(-c2ccccc2)c(-c2ccccc2)n1,-10.7%
17,O=C(Nc1nc2ccc(Cl)cc2s1)C1CC1,28.7%
18,Cl.OC(COc1ccc(Cl)cc1)CN1C2=NCCCN2c2ccccc21 (stereo not drawn),-76.3%
19,CCCCCNC(=O)c1cccnc1SCC(=O)Nc1ccccc1OC,-65.6%
20,CN(C)C1(CNC(=O)c2cccc(S(=O)(=O)Nc3ccc(Br)cc3)c2)CCCCC1,-66.7%
21,COc1ccc(-n2nnnc2/C(=C/N(C)C)C(=O)c2ccccc2)cc1,-4.92%

row,Compound,"hERG current change (%, negative = inhibition) at 10uM"
1,c1ccc(Cn2c(NCc3ccccn3)nc3ccccc32)cc1,-39%
2,COc1ccc(C(CCN)c2ccc3c(c2)OCO3)cc1 (stereo not drawn),1.93%
3,COCCNc1c([N+](=O)[O-])c(=O)n(-c2ccccc2)c2ccccc12,-25.2%
4,O=C(NCc1ccco1)C1CCN(c2ccc(S(=O)(=O)N3CCOCC3)cc2[N+](=O)[O-])CC1,-70%
5,COc1cc2ncnc(NCc3ccc(C)o3)c2cc1OC,-11.5%
6,COc1ccc(NC(=O)CN2CCC(C(N)=O)(N3CCCCC3)CC2)c(OC)c1,1.56%
7,CCOc1ccccc1NC(=O)c1cc(SC)ccc1Cl,50.4%
8,CCCCNC(=O)CN(CCc1ccccc1)S(C)(=O)=O,-12.6%
9,Cc1c(NC(=O)Cc2ccccc2)cccc1C(=O)NN1C(=O)c2ccccc2C1=O,-10.2%
10,COC(=O)CN(c1cccc(C)c1)S(=O)(=O)c1ccccc1,-14%
11,C[n+]1cccc(C2C(C#N)=C(N)Oc3c2ccc2ccccc32)c1.[I-] (stereo not drawn),13.7%
12,O=C(c1ccc(COc2ccc(Br)cc2)o1)N1N=C(C(F)F)CC1(O)C(F)F (stereo not drawn),2.57%
13,OCCCNc1nc(-c2ccc(Br)cc2)nnc1-c1ccc(Cl)cc1,-52.3%
14,Clc1ccc(-c2ncc3ccccn23)cc1,-4.95%
15,CCOC(=O)C1CCN(C(=O)c2ccc(OCC(=O)Nc3ccc(OCC)cc3)c(OC)c2)CC1,-19.5%
16,O=C(Cc1ccc(F)cc1)N1CCC(CC2CC(c3cccc(Br)c3)=NO2)(C(=O)NCC2CCCCC2)CC1 (stereo not drawn),-8.67%
17,NC(=O)NOCc1ncc(C(F)(F)F)cc1Cl,10.4%
18,O=C(COc1cccc(-n2cnnn2)c1)Nc1ccccc1,-26.4%
19,COc1cccc(NC(=O)NC2CCN(Cc3nnnn3Cc3ccc4c(c3)OCO4)CC2)c1,-23.3%
20,Cn1c(=O)c2c(nc(Br)n2CC(=O)c2cccs2)n(C)c1=O,-6.03%
21,CC1CN(c2ccc([N+](=O)[O-])cn2)CC(C)O1 (stereo not drawn),-19.7%

row,Compound,"hERG current change (%, negative = inhibition) at 10uM"
1,N#CC1=C(N)OC2=C(C(=O)CCC2)[C@]12C(=O)N(CC(N)=O)c1ccccc12,4.73%
2,COC(=O)c1cc(S(=O)(=O)NCC2CCN(Cc3ccc(F)cc3)CC2)cn1C,-19.6%
3,CCOC(=O)C1(CCOc2ccccc2)CCN(Cc2ccncc2)CC1,-52%
4,Cc1ccc(N2CCN(/N=C/C(Cl)=C/c3ccccc3)CC2)cc1,-5.13%
5,O=C(NCC(c1cccnc1)N1CCN(c2ccc(F)cc2)CC1)c1ccc(F)cc1 (stereo not drawn),-47.6%
6,CCOC(=O)C1CCN(Cc2ccc(O)c(OC)c2)CC1,-13.7%
7,CCOC(=O)C1CCCN(S(=O)(=O)c2ccc(-n3cnnn3)c(C)c2)C1 (stereo not drawn),-11.3%
8,Cc1cccc2sc(N(CCCN(C)C)C(=O)c3ccc(S(=O)(=O)N4CCc5ccccc5C4)cc3)nc12.Cl,13.9%
9,CC(C)CCNC(=O)CN(Cc1ccc2c(c1)OCO2)C(=O)CCC(=O)Nc1ccccn1,-70.7%
10,O=C(CN1CCN(Cc2ccc(F)cc2)C1=O)NCc1cccs1,-1.62%
11,CC(=O)Nc1ccc(N(C(=O)CNC(=O)c2ccco2)C(C(=O)NC2CCCC2)c2ccco2)cc1 (stereo not drawn),3.72%
12,O=C(c1ccco1)N1N=C(c2ccc3nccnc3c2)CC1c1ccccc1 (stereo not drawn),-22.3%
13,Nc1c(Cl)ncnc1N/N=C/c1ccc2ccccc2n1,-11.7%
14,COCCN=c1scc(C)n1/N=C/C1CC2C=CC1C2 (stereo not drawn),-55%
15,NC(=O)c1ccc(Oc2ncc(C(F)(F)F)cc2Cl)cc1,-3.77%
16,CCN(CC)CCCN=Cc1c(O)n(Cc2ccc(F)cc2)c(=O)[nH]c1=O,-33.7%
17,Cc1ccccc1-c1noc(-c2ccc(Cl)cc2)n1,25.1%
18,O=C(c1cc2ccccc2o1)N1CCCC1,10.8%
19,Clc1cccc(CN2CCC(Cc3ccccc3)CC2)c1,-27.9%
20,CCN(CC)CCNC(=O)c1cn(-c2ccccc2)nc1-c1cccs1.Cl,-69%
21,CC(C)COc1ccc(/C(=N/O)c2ccccc2)cc1,11%

row,Compound,"hERG current change (%, negative = inhibition) at 10uM"
1,Cc1nc2sccn2c(=O)c1CCN1CCC(=C(c2ccc(F)cc2)c2ccc(F)cc2)CC1,-78.6%
2,CC(=O)c1ccc(OCC(C)C)c(CC(C(N)=O)C(N)=O)c1,19.2%
3,CC(C)C[C@H]1CN=C(Nc2ccccc2)N1CC1CCC(C(C)(C)C)CC1 (stereo partly drawn),-78.3%
4,COC(=O)c1ccc(-n2c(C)cc(C(=O)COC(=O)CC3Sc4ccccc4NC3=O)c2C)cc1 (stereo not drawn),28.5%
5,O=C1NC2(CCc3ccccc3C2)C(=O)N1CCOc1cccc(Cl)c1 (stereo not drawn),-51.1%
6,CS(=O)(=O)N1CCN(c2ccccc2NC(=O)c2cc(Br)ccc2Cl)CC1,-30.3%
7,CN(C)c1cc(NC(=O)CN2CCCC2)c2ccccc2n1.O=C(O)C(=O)O,-10.3%
8,O=C(N/N=C\c1ccc(COc2ccc([N+](=O)[O-])cc2)o1)c1ccc(Cl)cc1,-67.6%
9,COc1ccccc1NC(=O)c1ccccc1NC(=O)c1cc(Cl)ccc1NC(=O)c1ccco1,2.97%
10,Cc1[nH]c2ccc(C(=O)OC(C)C(=O)N(C)c3ccccc3)cc2c1C (stereo not drawn),1.13%
11,Cn1c(SCC(=O)Nc2ccccc2C(F)(F)F)nc2c(c1=O)SCC2,-57%
12,c1ccc(Cn2cc(CN3CCCCO3)c(-c3ccc4c(c3)OCO4)n2)cc1,-1.3%
13,Cc1ccc(-n2ncc(C(=O)NCC3CCN(C4CCCC4)C3)c2C2CCN(C(=O)OC(C)(C)C)CC2)cc1 (stereo not drawn),-20.4%
14,COc1ccccc1CNC(=O)c1cc(C)nn1-c1ccccc1,1.87%
15,O=C(Nc1ccnn1C1CCN(Cc2cccc(OCCO)c2)CC1)C1CCOC1 (stereo not drawn),-2.98%
16,CC(=O)NCCn1c(SCC(=O)OCc2ccccc2)nc2ccccc2c1=O,-60.2%
17,COc1ccc(NC(=O)CSc2nnc(NC(=O)C3CCC3)s2)c(OC)c1,12.6%
18,S=C1NCCOCCNC(=S)NCCOCCOCCOCCN1,10.2%
19,Cc1c[n+](CC(=O)c2ccccc2)cs1.[Br-],22%
20,CCC1CCCCN1CC(=O)Nc1ccc2c(c1)OCCO2 (stereo not drawn),10.6%
21,CCCn1c(NC(=O)c2cccc(C)c2C)nc2ccccc21,-26.7%
